According to PubChem BioAssay (Tox21):
Inconclusive results are not listed. Entries that show only a call come without a potency. A number with no mark means an inactive call. Calls of active or inactive are those of the source. Calls come from the whole dose curve; as a rule, active = well fitted activation curve with a large enough effect in the repeat runs; inconclusive = weak or mixed curves; inactive = no such curve, though single readings can be large or run the other way.

The compounds below were run against Nuclear receptor subfamily 1 group I member 3 (Homo sapiens) (UniProt Q14994) (assay: qHTS assay to identify small molecule agonists of the constitutive androstane receptor (CAR) signaling pathway (AID 1224839; note: nearly all actives have a fitted effect of over 15% in size;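 for activation: HepG2 cells stably carrying human CAR and a CYP2B6 luciferase reporter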)). Conditions: HepG2 hCAR CYP2B6-luciferase, agonist mode, 24 h; series mostly up to 92.4 µM.
Sequence of Nuclear receptor subfamily 1 group I member 3 (Homo sapiens) (Q14994 whole entry, looked up): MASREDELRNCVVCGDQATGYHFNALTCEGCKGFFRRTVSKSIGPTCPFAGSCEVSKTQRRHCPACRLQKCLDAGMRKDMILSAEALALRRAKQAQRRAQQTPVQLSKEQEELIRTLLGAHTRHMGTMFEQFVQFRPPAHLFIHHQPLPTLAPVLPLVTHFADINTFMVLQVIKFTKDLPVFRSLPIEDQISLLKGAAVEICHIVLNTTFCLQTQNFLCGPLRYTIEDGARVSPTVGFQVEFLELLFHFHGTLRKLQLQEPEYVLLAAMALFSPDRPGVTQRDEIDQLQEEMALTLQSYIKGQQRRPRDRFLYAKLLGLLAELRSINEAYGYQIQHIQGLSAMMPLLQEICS
Source text: National Center for Advancing Translational Sciences [NCATS] NIH Chemical Genomics Center [NCGC] U.S. Environmental Protection Agency [EPA] National Institutes of Environmental Health Sciences [NIEHS] National Toxicology Program [NTP] Assay overview: The constitutive androstane receptor (CAR) is a nuclear receptor which regulates multiple drug metabolizing enzymes (DMEs) and transporters. Activating CAR will generally increase the transcription and subsequent translation of CYP2B6 and CYP3A4. These two DMEs represent about 50% of the drug metabolizing potential in the body. […] Recently, there have also been studies performed indicating CARs role in energy metabolism and cancer therapy. Therefore, inducing CARs activity could have a potential effect on diabetes and cancer. Identifying environmental toxins and compounds which modulate CAR, through the use of the Tox21 10K compound collection, will be an important step in determining the toxicity and potential therapeutic effects these factors will have on the human body.
Assay Protocol Summary: A double-stable (hCAR and CYP2B6-2.2kb) transfected cell line, derived from human hepatoma (HepG2) cells, was utilized for the duration of the quantitative high-throughput screens. The HepG2-CYP2B6-hCAR cells suspended in DMEM culture medium supplemented with 10% FBS, 5 ug/mL blasticidin, 0.5 mg/mL geneticin, 100 U/mL penicillin and 100 ug/mL streptomycin were dispensed at 2500 cells/4 uL/well in 1536-well white solid bottom plates using a Multidrop Combi. After the assay plates were incubated at 37 C/5% CO2 for 4 hrs, 23 nL of compounds at 15 concentrations (from 5-48 columns) or positive control (from 1 to 4 columns) were transferred to the assay plates using a Pintool station. One uL of PK11195, was added using a Flying Reagent Dispenser to generate a final concentration of 0.75 uM PK11195 inside each well. After a 24 hr incubation period at 37 C/5% CO2, four uL of ONE-Glo reagent was added into the assay plates using a Flying Reagent Dispenser. After a 30 min incubation period at room temperature, the luminescence intensity in the assay plates was measured using a ViewLux plate reader.
Potency is the fitted concentration of half-maximal effect.

Compound	Potency	activation
CCC(=O)OC	inactive	–
COc1ncnc(NS(=O)(=O)c2ccc(N)cc2)c1OC	inactive	–
CC1(C)[C@H](C(=O)O)N2C(=O)C[C@H]2S1(=O)=O	inactive	–
Cc1cc(=O)c2c(O)c3c(O)cc(=O)c4c3c3c(cc(O)c1c23)C(C)(C)C=4O	–	-14.4% [at 19 µM]
CCCCN(CCN(CCCC)C(=O)N1CCOCC1)C(=O)N1CCOCC1	inactive	–
Cc1ccccc1S	inactive	–
C[C@@H]1CC(=O)NN=C1c1ccc(NN=C(C#N)C#N)cc1	inactive	–
N#CCCN(CCO)CCO	inactive	–
CC(O)c1ccccc1 (stereo not given)	inactive	–
Cc1cccc(O)c1N	inactive	–
CN1CC(=O)N2[C@H](c3ccc4c(c3)OCO4)c3[nH]c4ccccc4c3C[C@@H]2C1=O	inactive	–
OCCOCC#CCOCCO	inactive	–
O=C1c2ccccc2C(=O)C1c1ccc(Br)cc1	29.8 µM (active)	–
O=C(O)C[C@H](NC(=O)OCc1ccccc1)C(=O)O	inactive	–
FC(F)(F)c1ccccc1Cl	inactive	–
CC(=O)N/N=C/c1ccc([N+](=O)[O-])o1	inactive	–
CCOC(C)=O	inactive	–
Cc1cc(O)c(C)c(C)c1O	inactive	–
O=C1NCCN1CCO	inactive	–
O=C1Cc2ccccc2N1c1c(Cl)cccc1Cl	30.6 µM (active)	–

Compound	Potency	activation
C/C=C/C=C/C=O	inactive	–
COc1cc(C(=O)NCCCCCC(=O)O)cc(OC)c1OC	inactive	–
O=C(OCC(O)CO)c1ccccc1Nc1ccnc2cc(Cl)ccc12 (stereo not given)	inactive	–
COc1ccccc1N1CCN(CC(O)COc2cccc3ccccc23)CC1 (stereo not given)	inactive	–
CC(C)COCC(CN(Cc1ccccc1)c1ccccc1)N1CCCC1 (stereo not given)	inactive	–
Brc1cc2ccccc2c2ccccc12	17.4 µM (active)	–
CC(C)(C)CC(=O)OCC(=O)[C@@]1(O)CC[C@H]2[C@@H]3CCC4=CC(=O)C=C[C@]4(C)[C@H]3[C@@H](O)C[C@@]21C	inactive	–
CCOC(=O)C1=C(C)NC(C)=C(C(=O)OC)C1c1cccc(Cl)c1Cl (stereo not given)	inactive	–
O=C(O)CCCCCCCCCCCBr	inactive	–
C1C[C@@H]2[C@H]3CC[C@H](C3)[C@@H]2C1	inactive	–
CN1C(=O)c2ccccc2C1=O	inactive	–
CCCCCC#CC(=O)OC	inactive	–
NC(=O)c1ccncc1	inactive	–
C/C=C(/C(=C/C)c1ccc(O)cc1)c1ccc(O)cc1	inactive	–
CC(C)Nc1cccnc1N1CCN(C(=O)c2cc3cc(NS(C)(=O)=O)ccc3[nH]2)CC1	inactive	–
COc1ccccc1NC(=O)c1cc2ccccc2cc1O	17.2 µM (active)	–
C=C1c2cccc(O)c2C(O)=C2C(=O)[C@]3(O)C(O)=C(C(N)=O)C(=O)[C@@H](N(C)C)[C@@H]3[C@@H](O)[C@H]12	inactive	–
CN(C)CCC=C1c2ccccc2C=Cc2ccccc21	inactive	–
CCCCN1CCCC1C(=O)Nc1c(C)cc(C)cc1C (stereo not given)	29.8 µM (active)	–
CC(CN(C)C)C(C)(O)Cc1ccc(Cl)cc1 (stereo not given)	inactive	–
